Assay results taken from PubChem BioAssay (Tox21).
Inconclusive results are not listed. Active and inactive are the calls of the source. Unless noted, calls come from the whole dose curve; as a rule, active = well fitted curve in the direction sought with a large enough effect in the repeat runs; inconclusive = weak or mixed curves; inactive = no such curve, though single readings can be large; an effect the other way counts as inactive or inconclusive.

Key:
[1] = qHTS assay to identify small molecule agonists of the NFkB signaling pathway - cell viability counter screen (AID 1159515; calls by dose curve; note: series mostly up to about 61 µM; nearly all actives have a fitted effect of over 55% in size)
Outline: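 Parallel cytotoxicity counter screen in ME-180 cells carrying an NFkB-response-element beta-lactamase reporter, 2,000 cells/well. Compound exposure lasted 5 hr at 37 C, 5% CO2. Cell viability was quantified by CellTiter-Glo luminescence.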

[2] = qHTS assay to identify small molecule agonists of the endoplasmic reticulum stress response signaling pathway (AID 1159516; active = well fitted activation curve with a large enough effect in the signal ratio in the repeat runs, not every such curve was filed as active; the % refers to the signal ratio)
Outline: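 Using a HeLa line with an ESRE-driven beta-lactamase gene, agonist activity was measured by FRET substrate fluorescence (460 and 530 nm emission) after cells were treated with compounds for 5 hr at 37 C and 5% CO2.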

[3] = qHTS assay to identify small molecule agonists of the endoplasmic reticulum stress response signaling pathway - cell viability counter screen (AID 1159517; calls by dose curve;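 note: HeLa cells carrying an ER stress response element beta-lactamase reporter; series mostly up to about 61 µM; nearly all actives have a fitted effect of over 50% in size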)
Outline: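 Steps: seed 1,500 ESRE-bla HeLa cells per well; incubate overnight at 37 C, 5% CO2; add compounds in DMSO for 5 hr; run FRET substrate 2 hr RT; add CellTiter-Glo, wait 30 min, read luminescence.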

[4] = qHTS assay to identify small molecule antagonists of the retinoid-related orphan receptor gamma (ROR-gamma) signaling pathway - cell viability counter screen (AID 1159520); note: nearly all actives have a fitted effect of over 50% in size
Outline: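 Tet-on ROR gamma CHO cells were given compounds for 2 hr, then doxycycline hyclate at 1 uM final, and incubated 16 hr at 37 C. Viability was measured as ATP content by CellTiter-Glo luminescence.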

[5] = target: Nuclear receptor ROR-gamma (Homo sapiens) (UniProt P51449); experiment: qHTS assay to identify small molecule antagonists of the retinoid-related orphan receptor gamma (ROR-gamma) signaling pathway (AID 1159521;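 note: CHO cells with doxycycline inducible ROR-gamma driving an RORE luciferase reporter; top concentration of the series differs between compounds; nearly all actives have a fitted effect of over 50% in size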)
Outline: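 Test compounds were applied to Tet-on RORγ CHO cells 2 h ahead of doxycycline hyclate (1 uM final). Luciferase reporter activity was quantified by luminescence after 16 h at 37 C and 5% CO2.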

[6] = qHTS assay to identify small molecule agonists of the AP-1 signaling pathway - cell viability counter screen (AID 1159525; calls by dose curve; note: nearly all actives have a fitted effect of over 55% in size)
Outline: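 Same-well cytotoxicity counter screen of the Tox21 10K library in ME-180 cells. The readout is ATP-dependent luminescence after 5 h compound treatment. Data are normalised to DMSO and tetra n-octyl ammonium bromide controls.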

[7] = qHTS assay to identify small molecule agonists of the AP-1 signaling pathway (AID 1159526; calls by dose curve)
[8] = qHTS assay to identify small molecule agonists of the RXR signaling pathway - cell viability counter screen (AID 1159529); note: series mostly up to about 77 µM; nearly all actives have a fitted effect of over 50% in size
Outline: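 Compounds dissolved in DMSO were pinned onto HEK 293T cells carrying a beta-lactamase reporter under RXR-alpha control and incubated 16 hr. Cytotoxicity was then quantified by CellTiter-Glo luminescence.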

[9] = qHTS assay to identify small molecule antagonists of the retinoid acid receptor (RAR) signaling pathway - cell viability counter screen (AID 1159551); note: nearly all actives have a fitted effect of over 35% in size
Outline: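 ATP-based viability, C3RL4 cells, 6 h at 37 C with 1 uM final retinol co-added after compound; luminescence read 30 min post CellTiter-Glo, RT.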

[10] = qHTS assay to identify small molecule antagonists of the retinoic acid receptor (RAR) signaling pathway (AID 1159552; note: nearly all actives have a fitted effect of over 50% in size)
Outline: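 Test chemicals and DMSO controls were pin-transferred onto C3RL4 cells a day after seeding; retinol (1 uM final) followed at once. Luminescent reporter output was quantified after 6 hr of co-incubation and 30 min with detection reagent.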

[11] = qHTS assay to identify small molecule agonists of the retinoic acid receptor (RAR) signaling pathway (AID 1159553); note: potency is the fitted concentration of half-maximal effect
Outline: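 Quantitative high-throughput format: the Tox21 10K library was tested on C3RL4 RARE-luciferase cells for 6 hr at 37 C and 5% CO2, with luminescence measured after a 30 min room-temperature reagent step.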

[12] = target: Luciferin 4-monooxygenase (Photinus pyralis) (UniProt P08659); experiment: qHTS assay to identify small molecule inhibitors of firefly luciferase (AID 1224835); note: nearly all actives have a fitted effect of over 25% in size; note: potency is the fitted concentration of half-maximal effect
Outline: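 Biochemical qHTS: compounds run as interplate titrations against purified firefly enzyme, with D-luciferin and ATP each at its KM concentration. Light output recorded by CCD imaging.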

[13] = target: Retinoic acid receptor RXR-alpha (Homo sapiens) (UniProt P19793); experiment: qHTS assay to identify small molecule agonists of the RXR signaling pathway (AID 1159527; calls by dose curve; note: nearly all actives have a fitted effect of over 35% in size; note: potency is the fitted concentration of half-maximal effect)
Outline: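 Using 9-cis retinoic acid as the reference agonist, chemicals were tested in HEK 293T cells […] for 16 hr; substrate loading lasted 2 hr at room temperature.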

[14] = qHTS assay to identify small molecule antagonists of the estrogen related receptor (ERR) signaling pathway from Tox21 library - cell viability counter screen (AID 1224834); note: nearly all actives have a fitted effect of over 30% in size
Outline: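 Compounds in DMSO were pinned onto ERR cells that had been incubated for 6 h, and the plates were held at 37 C for 17.5 h. CellTiter-Fluor reagent was then added and fluorescence was measured after 30 min.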

[15] = qHTS assay to identify small molecule agonists of the constitutive androstane receptor (CAR) signaling pathway - cell viability counter screen (AID 1224836); note: series mostly up to about 92 µM; nearly all actives have a fitted effect of over 45% in size
Outline: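 23 h treatment, 37 C, 5% CO2. Cell line: HepG2 stably expressing hCAR with a CYP2B6-2.2kb construct. Co-treatment: PK11195, 0.75 uM final. Read-out: CellTiter-Fluor fluorescence intensity.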

[16] = qHTS assay to identify small molecule antagonists of the estrogen related receptor (ERR) signaling pathway - cell viability counter screen (AID 1224818);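 note: series mostly up to about 46 µM; viability measured after 17.5 h of compound exposure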
Outline: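 Quantitative high-throughput viability counter screen in ERR cells. Compounds (DMSO) incubated 17.5 h at 37 C; read-out was CellTiter-Fluor fluorescence.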

Measured: Potency

Sequence of Luciferin 4-monooxygenase (Photinus pyralis) (P08659 whole entry, looked up): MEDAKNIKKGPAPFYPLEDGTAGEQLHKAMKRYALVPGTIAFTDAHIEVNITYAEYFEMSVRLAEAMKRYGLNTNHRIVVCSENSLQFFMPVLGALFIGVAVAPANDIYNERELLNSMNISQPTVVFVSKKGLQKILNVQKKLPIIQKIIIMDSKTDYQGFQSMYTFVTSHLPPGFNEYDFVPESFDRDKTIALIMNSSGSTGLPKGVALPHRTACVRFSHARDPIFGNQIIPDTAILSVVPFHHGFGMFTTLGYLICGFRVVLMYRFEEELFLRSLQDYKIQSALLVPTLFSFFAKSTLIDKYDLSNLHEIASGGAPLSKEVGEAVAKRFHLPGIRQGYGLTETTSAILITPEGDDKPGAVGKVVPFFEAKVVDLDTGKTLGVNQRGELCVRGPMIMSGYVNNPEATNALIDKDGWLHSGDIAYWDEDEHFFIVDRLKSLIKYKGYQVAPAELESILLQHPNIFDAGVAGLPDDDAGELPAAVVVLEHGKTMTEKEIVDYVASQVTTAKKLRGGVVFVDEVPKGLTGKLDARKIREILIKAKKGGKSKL
Sequence of Retinoic acid receptor RXR-alpha (Homo sapiens) (P19793 whole entry, looked up): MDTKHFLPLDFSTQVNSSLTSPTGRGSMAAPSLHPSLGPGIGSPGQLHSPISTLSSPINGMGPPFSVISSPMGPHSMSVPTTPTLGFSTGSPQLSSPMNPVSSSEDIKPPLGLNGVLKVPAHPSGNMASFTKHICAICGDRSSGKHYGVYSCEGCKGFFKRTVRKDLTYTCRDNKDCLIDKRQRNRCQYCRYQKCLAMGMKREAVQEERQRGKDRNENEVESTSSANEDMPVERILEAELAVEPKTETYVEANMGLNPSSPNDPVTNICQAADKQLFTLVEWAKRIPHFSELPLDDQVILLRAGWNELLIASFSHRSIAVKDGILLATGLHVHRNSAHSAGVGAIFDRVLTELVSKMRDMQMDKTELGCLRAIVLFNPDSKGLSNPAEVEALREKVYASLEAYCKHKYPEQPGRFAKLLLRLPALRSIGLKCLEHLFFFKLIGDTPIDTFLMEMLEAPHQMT

CC(=O)c1ccc2c(c1)[C@H](NC(=O)c1ccc(F)cc1)[C@@H](O)C(C)(C)O2
not listed: [13] | [14] | [15] | [16]
inactive: all other assays above

CC(=O)OC/C=C/c1ccccc1
not listed: [8] | [10] | [11] | [16]
inactive: all other assays above

C=CC[N+]1([C@H]2C[C@H]3[C@@H]4CC[C@H]5C[C@H](OC(C)=O)[C@@H](N6CCCCC6)C[C@]5(C)[C@H]4CC[C@]3(C)[C@H]2OC(=O)CC)CCCCC1
not listed: [8] | [10] | [16]
inactive: all other assays above

CCCCOC(=O)/C=C\C(=O)OCCCC
not listed: [8] | [10] | [16]
inactive: all other assays above

c1ccc(CNCc2ccccc2)cc1
not listed: [13] | [16]
inactive: all other assays above

O=[N+]([O-])c1cccc(Cl)c1Cl
not listed: [10] | [12] | [13] | [15] | [16]
inactive: all other assays above

CCCCCC(CO)CCC (stereo unspecified)
not listed: [13] | [16]
inactive: all other assays above

C1=Cc2ccccc2C1
not listed: [8] | [10] | [14] | [16]
inactive: all other assays above

CCOc1ccc2[nH]cc(C(=O)NCc3ccccc3)c(=O)c2n1
not listed: [13] | [14] | [16]
inactive: all other assays above

CC(C)CC=O
not listed: [10] | [13] | [15] | [16]
inactive: all other assays above

CC(C(=O)O)c1ccc(C(=O)c2ccccc2)s1 (stereo unspecified)
active: [11] 8.41 µM | [12] 15.5 µM
not listed: [10] | [13] | [16]
inactive: all other assays above

CC(=O)c1c(C)c([N+](=O)[O-])c(C(C)(C)C)c([N+](=O)[O-])c1C
active: [13] 21.9 µM
not listed: [8] | [14] | [16]
inactive: all other assays above

CCN(CC)CCc1nc(-c2ccccc2)no1
not listed: [11] | [13] | [16]
inactive: all other assays above

CCN(CC)CCOC(=O)C1(c2ccccc2)CCCC1
not listed: [8] | [16]
inactive: all other assays above

CC(C(=O)O)c1ccc(-c2ccccc2)c(F)c1 (stereo unspecified)
not listed: [12] | [13] | [16]
inactive: all other assays above

CN1CCC(OC(c2ccccc2)c2ccccc2)CC1
not listed: [8] | [9] | [16]
inactive: all other assays above

O=C(c1ccccc1)c1ccc2n1CCC2C(=O)O (stereo unspecified)
active: [11] 13.3 µM
not listed: [12] | [13] | [15]
inactive: all other assays above

CC(C)(C)c1cc(CO)cc(C(C)(C)C)c1O
not listed: [13] | [14] | [16]
inactive: all other assays above

CC(CN)CCCN (stereo unspecified)
not listed: [11] | [13] | [15] | [16]
inactive: all other assays above

O=c1c2ccccc2nnn1CCl
not listed: [8] | [11] | [16]
inactive: all other assays above
